Laboratory results from PubChem BioAssay (NCI).
About 79,000 compounds went through this panel and 15% of them were active in at least one assay; those are over-represented in the sample as a whole. A number with no mark means an inactive call. Rule as the data show it: active = growth inhibition above about 70%; inactive = the rest.

test: NCI Yeast Anticancer Drug Screen. Data for the sgs1 mgt1 strain (AID 161);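 also: 0% = growth of cultures given vehicle only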; settings: S. cerevisiae sgs1 mgt1 strain, at 50.0 µM, stronger effect = higher value
Method in brief: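 Yeast cells carrying a defined DNA-repair defect were exposed to test compounds. Growth inhibition was measured relative to vehicle-treated controls.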

First: CN(C)c1ccccc1C(=O)NNC(=S)Nc1ccccc1
Second: NC(=S)N/N=C1/CC(=O)N(c2ccccc2)C1c1ccccc1 (stereo not given)
The growth inhibition of the first is higher: 42.7% for the first, 37% for the second.

Going from `COc1cccc2c1C(=O)c1c(C)c(C)c(C)c(C)c1-2` to `CCOC(=O)Cc1csc2[n+]1C(=O)/C(=C/c1cccc(OC)c1O)S2`, the growth inhibition rises from 3.05% to 53.4%.

Compared with `C#CC(OC(=O)NC(C(=O)OC)C(C)C)(c1ccccc1)c1ccccc1` (stereo not given), `Cc1ccccc1NC(=O)C(=O)Cc1nc2ccccc2s1` is lower in growth inhibition: 14.3% for the first, -1.5% for the second.

First: CC(=O)[C@@]1(O)CC[C@H]2[C@@H]3C[C@H](C)C4=CC(=O)C=C[C@]4(C)[C@@]3(F)[C@@H](O)C[C@@]21C
Second: CCNC(=O)C1CCN(Cc2c[nH]c3ccccc23)CC1
The growth inhibition of the first is lower: -11.1% for the first, 33.2% for the second.

First: N#CC1(c2ccccc2)C(c2ccccc2)CC(O)(c2ccccc2)C(C(=O)c2ccccc2)C1c1ccccc1 (stereo not given)
Second: c1ccc(-c2cc(-c3ccccc3)n(-c3ccccc3)c2-c2ccccc2)cc1
The growth inhibition of the first is higher: 3.5% for the first, 0.45% for the second.

First: CCCCC(CC)COCCC(=O)O (stereo not given)
Second: CCCCCCCCN(C)/N=N/c1nc[nH]c1C(N)=O
The growth inhibition of the first is lower: -4.25% for the first, 15.1% for the second.

Compared with `COc1cc(OC)c2c(=O)cc(-c3ccc(OC)c(OC)c3OC)oc2c1`, `COc1ccc(NC(=O)Oc2ccc3c(C)cc(=O)oc3c2)c(OC)c1` (tested in a mixture with another compound) is higher in growth inhibition: -30.1% for the first, -22.6% for the second.

Going from `O=c1oc2nc(-c3ccccc3)[nH]c(=O)c2c2c1CCCC2` to `O=C(O)c1nc2ccccc2c(=O)[nH]1`, the growth inhibition rises from -19.2% to -9.7%.

Going from `O=c1c2ccccc2nc(-c2ccccc2Cl)n1NCC1(O)OCC(O)C(O)C1O` (stereo not given) to `O=C(O)c1ccc(C(=O)Nc2cccc3ccccc23)c(C(=O)O)c1`, the growth inhibition falls from 16.6% to -11.9%.

Compared with `COC(=O)C(=O)C1CSC2=C(CS(=O)(=O)c3ccccc32)C1=O` (stereo not given), `O=c1oc2ccccc2c(O)c1[N+](=O)[O-]` is higher in growth inhibition: -10.6% for the first, -6.4% for the second.

Compared with `Cc1cc(=O)oc2c(C)c3oc4c(c3cc12)CN(C)CC4`, `COc1c2c(cc3occ(-c4ccc(CC=C(C)C)cc4)c(=O)c13)OC(C)(C)C=C2` is lower in growth inhibition: 25.4% for the first, -3% for the second.

Compared with `COc1ccccc1Nc1nc(NNC(=O)Cc2ccccc2)nc(NNC(=O)c2ccncc2)n1`, `Cc1nc(N)nc(-c2ccccc2)c1N=Nc1ccccc1Br` is lower in growth inhibition: 25.3% for the first, 4.4% for the second.

Compared with `CCOCCOCCOC(=O)c1ccccc1O`, `CC(=O)OCCOc1ccccc1Cl` is higher in growth inhibition: -4.4% for the first, 3.25% for the second.

Going from `CCOC(OCC)/C(C)=N/N(C)C` to `CC(C)=NOCCC#N`, the growth inhibition rises from -5.35% to -4.8%.

Going from `Nc1cccc(N)n1` to `CCCc1c(-c2ccccc2)nc(N)nc1-c1nc(N)nc(-c2ccccc2)c1CCC`, the growth inhibition rises from -15.8% to -12.4%.

Compared with `C=C(C(=C)N1N=NC2C3CCC(C3)C21)N1N=NC2C3CCC(C3)C21` (stereo not given), `O=C(O)CCCCCC1=CCCCC1` is higher in growth inhibition: 10.3% for the first, 20.9% for the second.

Going from `O=C(O)CCCC(=O)c1ccccc1` to `O=[N+]([O-])c1cccc(NC(c2ccccc2)S(=O)(=O)O)c1` (stereo not given), the growth inhibition rises from 4.85% to 9.65%.

Compared with `CC(C)C1CCC(=O)CC1`, `C/C=C/c1cc(C=O)cc(OC)c1O` is lower in growth inhibition: -1% for the first, -5.4% for the second.

Going from `CCCNc1ccc2c(c1)C(O)c1ccccc1-2` (stereo not given) to `O=C(Nc1cc([N+](=O)[O-])ccc1Cl)c1ccc(F)cc1`, the growth inhibition rises from 5.35% to 14.6%.

First: CCOc1ccc(/C(O)=C/c2nc3ccccc3nc2/C=C(\O)c2ccc(OCC)cc2)cc1
Second: CC(=O)NC(C=O)C(O)C(O)C(O)CO (stereo not given)
The growth inhibition of the first is higher: 16.4% for the first, -11.1% for the second.

test: NCI Yeast Anticancer Drug Screen. Data for the cln2 rad14 strain (AID 165);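 also: 0% = growth equal to vehicle treated cultures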; settings: S. cerevisiae cln2 rad14 strain, at 50.0 µM, stronger effect = higher value
Method in brief: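 Yeast carrying cln2 and rad14 alterations (cell cycle control and DNA damage repair) were exposed to compounds. Growth inhibition was measured against vehicle-treated controls.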

First: CN(C)c1ccccc1C(=O)NNC(=S)Nc1ccccc1
Second: NC(=S)N/N=C1/CC(=O)N(c2ccccc2)C1c1ccccc1 (stereo not given)
The growth inhibition of the first is lower: -13.1% for the first, -2.8% for the second.

First: COc1cccc2c1C(=O)c1c(C)c(C)c(C)c(C)c1-2
Second: CCOC(=O)Cc1csc2[n+]1C(=O)/C(=C/c1cccc(OC)c1O)S2
The growth inhibition of the first is higher: -1.7% for the first, -10.2% for the second.

Compared with `C#CC(OC(=O)NC(C(=O)OC)C(C)C)(c1ccccc1)c1ccccc1` (stereo not given), `Cc1ccccc1NC(=O)C(=O)Cc1nc2ccccc2s1` is higher in growth inhibition: -4.85% for the first, 11.8% for the second.

Going from `CC(=O)[C@@]1(O)CC[C@H]2[C@@H]3C[C@H](C)C4=CC(=O)C=C[C@]4(C)[C@@]3(F)[C@@H](O)C[C@@]21C` to `CCNC(=O)C1CCN(Cc2c[nH]c3ccccc23)CC1`, the growth inhibition rises from -33% to -12.9%.

First: N#CC1(c2ccccc2)C(c2ccccc2)CC(O)(c2ccccc2)C(C(=O)c2ccccc2)C1c1ccccc1 (stereo not given)
Second: c1ccc(-c2cc(-c3ccccc3)n(-c3ccccc3)c2-c2ccccc2)cc1
The growth inhibition of the first is higher: 14.3% for the first, -5.35% for the second.

Compared with `CCCCC(CC)COCCC(=O)O` (stereo not given), `CCCCCCCCN(C)/N=N/c1nc[nH]c1C(N)=O` is higher in growth inhibition: -55.9% for the first, 17.6% for the second.

Going from `COc1cc(OC)c2c(=O)cc(-c3ccc(OC)c(OC)c3OC)oc2c1` to `COc1ccc(NC(=O)Oc2ccc3c(C)cc(=O)oc3c2)c(OC)c1` (tested in a mixture with another compound), the growth inhibition falls from -2.3% to -19.7%.

Compared with `O=c1oc2nc(-c3ccccc3)[nH]c(=O)c2c2c1CCCC2`, `O=C(O)c1nc2ccccc2c(=O)[nH]1` is lower in growth inhibition: 9.3% for the first, -43.1% for the second.

Going from `O=c1c2ccccc2nc(-c2ccccc2Cl)n1NCC1(O)OCC(O)C(O)C1O` (stereo not given) to `O=C(O)c1ccc(C(=O)Nc2cccc3ccccc23)c(C(=O)O)c1`, the growth inhibition rises from -13.2% to 6.35%.

First: COC(=O)C(=O)C1CSC2=C(CS(=O)(=O)c3ccccc32)C1=O (stereo not given)
Second: O=c1oc2ccccc2c(O)c1[N+](=O)[O-]
The growth inhibition of the first is lower: -2.15% for the first, 2.7% for the second.

Going from `Cc1cc(=O)oc2c(C)c3oc4c(c3cc12)CN(C)CC4` to `COc1c2c(cc3occ(-c4ccc(CC=C(C)C)cc4)c(=O)c13)OC(C)(C)C=C2`, the growth inhibition falls from 20% to -24.8%.

Going from `COc1ccccc1Nc1nc(NNC(=O)Cc2ccccc2)nc(NNC(=O)c2ccncc2)n1` to `Cc1nc(N)nc(-c2ccccc2)c1N=Nc1ccccc1Br`, the growth inhibition falls from 17.6% to -6.95%.

Compared with `CCOCCOCCOC(=O)c1ccccc1O`, `CC(=O)OCCOc1ccccc1Cl` is lower in growth inhibition: -14.5% for the first, -16.9% for the second.

Going from `CCOC(OCC)/C(C)=N/N(C)C` to `CC(C)=NOCCC#N`, the growth inhibition falls from 7.3% to -16.6%.

Going from `Nc1cccc(N)n1` to `CCCc1c(-c2ccccc2)nc(N)nc1-c1nc(N)nc(-c2ccccc2)c1CCC`, the growth inhibition rises from 5.7% to 9.4%.

Going from `C=C(C(=C)N1N=NC2C3CCC(C3)C21)N1N=NC2C3CCC(C3)C21` (stereo not given) to `O=C(O)CCCCCC1=CCCCC1`, the growth inhibition rises from 7.15% to 19.2%.

First: O=C(O)CCCC(=O)c1ccccc1
Second: O=[N+]([O-])c1cccc(NC(c2ccccc2)S(=O)(=O)O)c1 (stereo not given)
The growth inhibition of the first is lower: -9.05% for the first, 18.9% for the second.

Going from `CC(C)C1CCC(=O)CC1` to `C/C=C/c1cc(C=O)cc(OC)c1O`, the growth inhibition rises from -12.2% to -10.6%.

First: CCCNc1ccc2c(c1)C(O)c1ccccc1-2 (stereo not given)
Second: O=C(Nc1cc([N+](=O)[O-])ccc1Cl)c1ccc(F)cc1
The growth inhibition of the first is lower: 2.4% for the first, 17.8% for the second.

First: CCOc1ccc(/C(O)=C/c2nc3ccccc3nc2/C=C(\O)c2ccc(OCC)cc2)cc1
Second: CC(=O)NC(C=O)C(O)C(O)C(O)CO (stereo not given)
The growth inhibition of the first is higher: -0.75% for the first, -16.2% for the second.
